Reference: PubChem BioAssay (NCI)
Compounds without any hit were thinned out: in the full panel of roughly 79,000, 15% have a hit. Activity calls are given as the source filed them. No stated cut-off is given here; in the data, active means growth inhibition above about 70%; inactive means the rest.

Columns and labels:
[1] = NCI Yeast Anticancer Drug Screen. Data for the sgs1 strain (AID 173);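 further: 0% = growth of vehicle-only control cultures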; settings: S. cerevisiae sgs1 mutant, active compounds read high
Method in brief: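 A genetically defined yeast mutant is incubated with the test compound, and its growth is compared to that of the same strain given vehicle.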

[2] = NCI Yeast Anticancer Drug Screen. Data for the mlh1 rad18 strain (AID 175); settings: S. cerevisiae mlh1 rad18 strain growth inhibition, active compounds read high
Method in brief: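 Steps: expose repair-defective yeast to compound; measure growth; express inhibition against vehicle-treated controls.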

[3] = NCI Yeast Anticancer Drug Screen. Data for the rad18 strain (AID 177); settings: S. cerevisiae rad18 mutant growth inhibition, active compounds read high
Method in brief: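 Measured value is growth inhibition of a yeast strain bearing a DNA repair alteration, referenced to vehicle-treated cells.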

[4] = NCI Yeast Anticancer Drug Screen. Data for the wt1 strain (AID 149);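 further: 0% = growth of vehicle-treated wt1 cultures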; settings: S. cerevisiae wt1 strain (SPY 50644) growth inhibition, active compounds read high
Method in brief: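 The wt1 strain was treated with compounds, and growth was compared with vehicle-treated cultures to give inhibition.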

[5] = NCI Yeast Anticancer Drug Screen. Data for the rad50EPP+ strain (AID 151);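 further: 0% = growth of vehicle-treated control cultures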; settings: S. cerevisiae rad50 mutant strain, active compounds read high
Method in brief: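 Read-out is yeast growth inhibition relative to vehicle; cells used were the rad50EPP+ strain.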

[6] = NCI Yeast Anticancer Drug Screen. Data for the mgt1 strain (AID 153); settings: S. cerevisiae mgt1 mutant growth inhibition, active compounds read high
Method in brief: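 Measured: inhibition of mgt1 yeast growth by compound, normalized to vehicle-treated cultures.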

[7] = NCI Yeast Anticancer Drug Screen. Data for the rad50 strain (AID 155);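 further: 0% = growth of vehicle-only cultures of the same strain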; settings: S. cerevisiae rad50 strain growth inhibition, active compounds read high
Method in brief: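 Cells are treated with compound, grown, and their growth is then scored against vehicle-only cultures of the same repair-deficient yeast strain.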

[8] = NCI Yeast Anticancer Drug Screen. Data for the mec2-1 strain (AID 157); settings: S. cerevisiae mec2-1 strain, active compounds read high
Method in brief: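 Using mec2-1 yeast: add compound, measure growth, express inhibition versus vehicle-treated cultures.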

[9] = NCI Yeast Anticancer Drug Screen. Data for the sgs1 mgt1 strain (AID 161);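 further: 0% = growth of cultures given vehicle only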; settings: S. cerevisiae sgs1 mgt1 strain, active compounds read high
Method in brief: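 Growth of a repair-deficient yeast mutant was monitored after compound treatment and expressed as inhibition relative to vehicle-treated cultures.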

[10] = NCI Yeast Anticancer Drug Screen. Data for the CLN2oe strain (AID 163);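 further: 0% = growth of vehicle-only control cultures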; settings: S. cerevisiae CLN2oe strain, active compounds read high
Method in brief: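 Whole-cell yeast growth assay. A strain engineered for altered cell-cycle control received compound, and inhibition relative to vehicle-treated cultures was recorded.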

[11] = NCI Yeast Anticancer Drug Screen. Data for the cln2 rad14 strain (AID 165);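 further: 0% = growth equal to vehicle treated cultures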; settings: S. cerevisiae cln2 rad14 strain, active compounds read high
Method in brief: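 Yeast strain cln2 rad14, bearing defects in cell cycle control and DNA repair, serves as the test system; values reflect growth inhibition compared with vehicle.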

[12] = NCI Yeast Anticancer Drug Screen. Data for the bub3 strain (AID 167); settings: S. cerevisiae bub3 mutant strain, active compounds read high
Method in brief: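 Part of a panel of yeast mutants defective in DNA damage repair or cell cycle regulation. Each strain is grown with compound, and inhibition is calculated relative to solvent-treated cultures.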

[13] = NCI Yeast Anticancer Drug Screen. Data for the wt2 strain (AID 169);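 further: 0% = growth of vehicle-treated yeast cultures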; settings: S. cerevisiae wt2 strain growth inhibition, active compounds read high
Method in brief: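 Treated yeast vs. vehicle-treated yeast: growth inhibition determined.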

[14] = NCI Yeast Anticancer Drug Screen. Data for the mlh1 strain (AID 171);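 further: 0% = growth of vehicle-treated control cultures of the same strain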; settings: S. cerevisiae mlh1 strain growth inhibition, active compounds read high
Method in brief: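 A yeast strain with a defined genetic lesion serves as the test organism. Cultures receive compound or vehicle, and growth is measured.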

[15] = NCI Yeast Anticancer Drug Screen. Data for the rad14 strain (AID 159);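 further: 0% = growth of vehicle-treated control cultures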; settings: S. cerevisiae rad14 strain growth inhibition, active compounds read high
Method in brief: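 Readout: yeast growth inhibition, referenced to vehicle-only cultures. Strain bears a defined alteration in DNA damage repair.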

[16] = at 5.0 µM (retest, dose inferred, filed as 0.5)
[17] = at 50.0 µM (retest, dose inferred, filed as 5.0)

Measured: growth inhibition

COc1ccc(/C=C2\CCc3ccccc3C2=O)cc1OC
inactive: [1]; at 33.0 µM 35% | [2]; [16] 10% | [2]; at 50.0 µM 63.5% | [3]; at 1.2 µM -20% | [3]; at 3.7 µM -10% | [3]; at 11.0 µM -18% | [3]; at 33.0 µM 19%
active: [1]; at 100.0 µM 93% | [2]; [17] 91% | [3]; at 100.0 µM 88%

CCCCOc1ccc(Nc2c3ccccc3nc3ccccc23)cc1
inactive: [4]; at 1.2 µM -12% | [4]; at 3.7 µM -24% | [4]; at 11.0 µM 69% | [5]; at 1.2 µM 13% | [6]; at 1.2 µM -27% | [6]; at 3.7 µM -13% | [7]; at 1.2 µM 41% | [7]; [16] 50% | [8]; at 1.2 µM -24% | [8]; at 3.7 µM -37% | [8]; [16] 12% | [8]; at 11.0 µM 68% | [9]; [16] 10% | [10]; at 1.2 µM -26% | [10]; at 3.7 µM 0% | [11]; [16] 10% | [11]; [17] -7% | [12]; at 1.2 µM -56% | [12]; at 3.7 µM -55% | [12]; [16] 15% | [12]; at 11.0 µM 66% | [12]; at 100.0 µM 69% | [13]; at 1.2 µM 7% | [13]; at 3.7 µM -10% | [14]; at 1.2 µM -39% | [14]; at 3.7 µM -34% | [14]; at 11.0 µM 34% | [1]; at 1.2 µM -3% | [1]; at 3.7 µM -11% | [2]; [16] 26% | [3]; at 1.2 µM -9% | [3]; at 3.7 µM -9%
active: [4]; at 33.0 µM 98% | [4]; at 100.0 µM 83% | [5]; at 3.7 µM 71% | [5]; at 11.0 µM 91% | [5]; at 33.0 µM 94% | [5]; at 100.0 µM 78% | [6]; at 11.0 µM 86% | [6]; at 33.0 µM 99% | [6]; at 100.0 µM 78% | [7]; at 3.7 µM 79% | [7]; at 11.0 µM 93% | [7]; at 33.0 µM 98% | [7]; [17] 96% | [7]; at 50.0 µM 90.7% | [7]; at 100.0 µM 85% | [8]; at 33.0 µM 97% | [8]; [17] 89% | [8]; at 50.0 µM 88% | [8]; at 100.0 µM 73% | [9]; [17] 94% | [9]; at 50.0 µM 91.3% | [10]; at 11.0 µM 72% | [10]; at 33.0 µM 98% | [10]; at 100.0 µM 76% | [11]; at 50.0 µM 88.8% | [12]; at 33.0 µM 99% | [12]; [17] 98% | [12]; at 50.0 µM 86.8% | [13]; at 11.0 µM 75% | [13]; at 33.0 µM 98% | [13]; at 100.0 µM 78% | [14]; at 33.0 µM 98% | [14]; at 100.0 µM 74% | [1]; at 11.0 µM 87% | [1]; at 33.0 µM 98% | [1]; at 100.0 µM 82% | [2]; [17] 92% | [2]; at 50.0 µM 87% | [3]; at 11.0 µM 89% | [3]; at 33.0 µM 99% | [3]; at 100.0 µM 75%

c1ccc(N/N=C2\CC(c3ccccc3)Oc3ccccc32)cc1 (stereo not drawn)
active: [7]; at 50.0 µM 71.2% | [15]; at 100.0 µM 72% | [2]; at 50.0 µM 72.5%
inactive: [4]; at 1.2 µM -1% | [4]; at 3.7 µM 0% | [4]; at 11.0 µM -3% | [4]; at 33.0 µM -2% | [4]; at 100.0 µM -2% | [5]; at 1.2 µM 19% | [5]; at 3.7 µM 33% | [5]; at 11.0 µM 47% | [5]; at 33.0 µM 64% | [5]; at 100.0 µM 50% | [6]; at 1.2 µM -3% | [6]; at 3.7 µM -1% | [6]; at 11.0 µM 6% | [6]; at 33.0 µM 11% | [6]; at 100.0 µM 22% | [7]; at 1.2 µM 4% | [7]; at 3.7 µM 11% | [7]; [16] 5% | [7]; at 11.0 µM 1% | [7]; at 33.0 µM 32% | [7]; [17] 8% | [7]; at 100.0 µM 28% | [8]; at 1.2 µM 1% | [8]; at 3.7 µM 4% | [8]; [16] -2% | [8]; at 11.0 µM 9% | [8]; at 33.0 µM 14% | [8]; [17] 23% | [8]; at 50.0 µM 31.4% | [8]; at 100.0 µM 13% | [15]; at 1.2 µM 0% | [15]; at 3.7 µM 4% | [15]; at 11.0 µM 10% | [15]; at 33.0 µM 52% | [10]; at 1.2 µM 0% | [10]; at 3.7 µM 1% | [10]; at 11.0 µM 1% | [10]; at 33.0 µM 12% | [10]; at 100.0 µM 17% | [11]; [16] -5% | [11]; [17] 4% | [11]; at 50.0 µM 30.6% | [12]; at 1.2 µM 1% | [12]; at 3.7 µM 4% | [12]; [16] -24% | [12]; at 11.0 µM 15% | [12]; at 33.0 µM 39% | [12]; [17] 27% | [12]; at 50.0 µM 53% | [12]; at 100.0 µM 39% | [13]; at 1.2 µM 0% | [13]; at 3.7 µM -4% | [13]; at 11.0 µM 5% | [13]; at 33.0 µM 21% | [13]; at 100.0 µM 29% | [14]; at 1.2 µM 1% | [14]; at 3.7 µM 0% | [14]; at 11.0 µM 4% | [14]; at 33.0 µM 6% | [14]; at 100.0 µM 3% | [1]; at 1.2 µM -1% | [1]; at 3.7 µM 0% | [1]; at 11.0 µM 5% | [1]; at 33.0 µM 18% | [1]; at 100.0 µM 24% | [2]; [16] -26% | [2]; [17] 50% | [3]; at 1.2 µM 6% | [3]; at 3.7 µM 14% | [3]; at 11.0 µM 20% | [3]; at 33.0 µM 33% | [3]; at 100.0 µM 49%
